Glioma ERSR ind: qHTS for Inducers of the Endoplasmic Reticulum Stress Response (ERSR) in Human Glioma: qHTS | U87-MG GRP78 promoter luciferase reporter, 16 h | Potency, µM, for inactives: at the top dose activation, most hits filed as activators | 0.02% of 420,000 active; note: potency is the fitted concentration of half-maximal effect; series mostly up to about 76 µM; % of control where 0% means no effect; nearly all actives have a fitted effect of over 35% in size
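ERSR induction read as luciferase luminescence (Bright-Glo, 10 min at room temperature) in stably transfected human U87-MG glioma cells exposed to compounds for 16 h, using GRP78 as sensor.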
ClpP mod: qHTS Assay for Activators of ClpP; purified B. subtilis ClpP, FRET peptide cleavage, 20 min; Potency, µM (top dose mostly 57.5 µM), without a hit: top-dose activity change, negative = active; 1.9% of 340,000 active; AID 651965, 2013; active = well fitted falling curve with a large enough effect; inconclusive = small, poorly fitted or top-dose-only effect; inactive = no such curve, though single readings can be large or run the other way; note: potency is the fitted concentration of half-maximal effect; the source files actives as falling curves though it sought activators and does not explain the sign; nearly all actives have a fitted effect of over 65% in size
Target sequence (P80244 whole entry, looked up): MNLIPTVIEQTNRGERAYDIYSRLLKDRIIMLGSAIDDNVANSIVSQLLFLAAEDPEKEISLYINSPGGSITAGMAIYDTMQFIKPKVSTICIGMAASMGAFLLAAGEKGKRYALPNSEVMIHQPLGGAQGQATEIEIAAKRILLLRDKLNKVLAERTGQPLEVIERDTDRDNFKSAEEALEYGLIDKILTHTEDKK
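ClpP 10 microg/mL final, pH 8 Tris/KCl buffer with BSA, glycerol, Tween-20; compound pinned in; FRET-FV substrate; RT 20 min; Ex320/Em430; ΔFRET vs ADEP 5.8 microM, DMSO, no enzyme.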
Anesthetic bind: qHTS Assay for Identification of Novel General Anesthetics; apoferritin/1-aminoanthracene competitive binding, fluorescence; AID 485281, 2010; 0.074% of 350,000 active; Potency, µM (top dose mostly 77.5 µM), inactives show top-dose activity change, negative = displacement, usual class: inhibitors; note: potency is the fitted concentration of half-maximal effect; % is set by controls: 0 for no effect and ±100 for the full control effect; nearly all actives have a fitted effect of over 20% in size
Target sequence (P02791 2-175 limits assumed): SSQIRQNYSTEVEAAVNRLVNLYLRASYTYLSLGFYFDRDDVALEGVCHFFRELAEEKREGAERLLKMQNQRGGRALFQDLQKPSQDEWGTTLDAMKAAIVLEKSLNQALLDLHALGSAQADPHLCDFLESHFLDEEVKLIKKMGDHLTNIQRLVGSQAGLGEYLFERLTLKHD
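10 uM apoferritin + 50% sat. 1-AMA, PBS; cpd 10 min RT; Ex380/Em535 endpoint; normalized to free probe vs complex; 4-param Hill fit; propofol titration as pos. ctrl.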
CBFb RUNX1 block: qHTS Assay for Compounds Blocking the Interaction Between CBF-beta and RUNX1 for the Treatment of Acute Myeloid Leukemia | Runt-related transcription factor 1 (Homo sapiens) + Core-binding factor subunit beta … | AlphaScreen CBFb-His/RUNX1-biotin binding, biochemical | Potency, µM (titrated, usually from 59.8 µM), inactives show at the top dose activity, negative = inhibition, most hits filed as inhibitors | 230,000 tested, under 10 active; note: % of control where 0% means no effect
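Proteins preincubated together for 20 min at RT before compound addition; 15 min later, nickel and streptavidin beads were added and left 90 min prior to AlphaScreen measurement.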
N370S GC: qHTS Assay for Inhibitors and Activators of N370S glucocerebrosidase as a Potential Chaperone Treatment of Gaucher Disease; N370S GC spleen homogenate, 4MU-glucoside fluorescence; Lysosomal acid glucosylceramidase (Homo sapiens), P04062; 0.092% of 330,000 active; AID 2101, 2009; Potency, µM (titrated, usually from 59.4 µM), for inactives: at the top dose activity change, negative = inhibition, most hits filed as inhibitors;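 note: potency is the fitted concentration of half-maximal effect; 0% = full enzyme activity and -100% = no enzyme basal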
a7 integrin act: qHTS for Activators of Integrin-Mediated Alleviation for Muscular Dystrophy; AID 624291, 2012; 0.064% of 350,000 active; alpha7betagal myoblasts, beta-gal FDG fluorescence, 48 h; Potency, µM (highest dose often 38.3 µM), without a hit: at the highest dose activation, actives largely listed as activators;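 note: potency is the fitted concentration of half-maximal effect; 100% = response of the positive control SU9516; nearly all actives have a fitted effect of over 60% in size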
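alpha7betagal+/- myoblasts (passage 13, 250/well) treated 48 h at 37C with compounds at 1:260 dilution of DMSO stock. Lysed, then beta-galactosidase activity read as FDG fluorescence (ex 480/em 540) after 30 min, with pre-read for autofluorescence.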
The depositor's hits bear a star; i = inactive; ? = inconclusive; . = no result given; [ ] = dose if it differs, or a comment. This is one part of a sample in which hits are shown more often than they occur. Unless noted, calls come from the whole dose curve; as a rule, active = well fitted curve in the direction sought with a large enough effect; inconclusive = small, poorly fitted or top-dose-only effect, or another doubt; inactive = no such curve, though single readings can be large; an effect the other way counts as inactive or inconclusive.

SMILES	Glioma ERSR ind	ClpP mod	Anesthetic bind	CBFb RUNX1 block	N370S GC	a7 integrin act
O=C(CNC(=O)c1ccc(Br)o1)NNC(=O)c1ccccc1	-5%	-6%	.	.	1%	-11%
O=C(O)c1cc(NCc2ccc(F)cc2)ccc1N1CCOCC1	-1%	32µM*	3%	6%	1%	14%
COc1ccccc1N(Cc1cc2cccc(C)c2[nH]c1=O)C(=O)c1cccc(Cl)c1	-2%	25µM*	-5%	.	.	.
Cc1cc(C(=O)N2CCOc3ccc(CN4CCC(Oc5cccnc5)CC4)cc3C2)c(C)o1	-9%	.	.	.	.	.
CCCCCCc1c(O)c2ccccc2[nH]c1=O	3%	25µM*	3%	10%	-4%	11%
COc1ccc(/C=N/n2c(N)c(S(=O)(=O)c3cccs3)c3nc4ccccc4nc32)cc1OC	-3%	13µM*	-7%	4%	-4%	12%
Cc1ccnc(NS(=O)(=O)c2ccc(N3C(=O)C4CCCCC4C3=O)cc2)n1 (stereo not drawn)	-2%	.	28%	.	26%	-18%
O=C1[C@H](Cc2ccccc2)NC/C=C\C[C@H](c2ccco2)N1Cc1ccccc1	-3%	-3%	.	.	.	.
COc1ccc(O)c(/C=N/NC(=O)c2cc(=O)[nH]c3ccccc23)c1	-5%	1%	1%	.	-13%	5.6µM*
CC12CCC(c3nnc(SCc4ccc(Cl)cc4)nc31)C2(C)C (stereo not drawn)	-14%	20µM*	-5%	5%	17%	-9%
COc1ccc(-c2nc3ccccc3o2)cc1OC	4%	4%	-18%	.	-1%	-4%
COC(=O)C1=CN(Cc2ccc(OC)cc2)C=C(C(=O)OC)C1c1cc(OC)c(OC)c(OC)c1	1%	.	95%	.	?	-14%
Cc1c(O)ccc2c3c(c(=O)oc12)CCCC3	1%	25µM*	175%	5%	?	-8%
CCCC(=O)Nc1cc2nn(-c3ccc(OC)cc3)nc2cc1C	-1%	4%	2%	.	.	.
CCCOc1ccc(-c2nc(N3CCC(C)CC3)c3ccccc3n2)cc1	-2%	20µM*	-14%	.	.	.
Cc1cc(N2CCOCC2)nc2ccc(NC(=S)NCc3ccc4c(c3)OCO4)cc12	-1%	4%	135%	-5%	?	10µM*
CC1CC2C3CCC4=CC(=O)C=CC4(C)[C@@]3(F)C(O)CC2(C)[C@@]1(O)C(=O)CCl (stereo partly drawn)	-4%	.	.	.	.	.
COc1ccc(-c2cc(C#N)nc(NN)n2)cc1	-3%	-2%	-5%	-2%	?	23%
O=[N+]([O-])c1ccc(C=C2c3ccccc3-c3ccccc32)cc1	-6%	0%	.	.	.	.
COCCNc1nc(NCCOC)c2sc(-c3ccccc3)cc2n1	-3%	-9%	.	.	.	.
COc1cccc(-n2c(SC)nnc2C2CCN(Cc3nc4ccccc4s3)CC2)c1	-3%	.	.	.	.	.
Cc1occc1-c1nnc(-c2cc([N+](=O)[O-])cc([N+](=O)[O-])c2)o1	4%	.	22µM*	1%	?	-44%
COc1cc(O)ccc1CN1CCc2nnc(C(C)NC(=O)c3cc(F)ccc3F)n2CC1 (stereo not drawn)	0%	.	.	.	.	.
CCN(CC)C(=O)Cn1cc(S(=O)(=O)CC(=O)Nc2ccccc2C)c2ccccc21	-4%	28µM*	.	.	.	-11%
Fc1ccccc1-c1nc(NCc2ccccc2)c2ccccc2n1	-3%	.	-8%	8%	13µM*	14%
SMILES	Glioma ERSR ind	ClpP mod	Anesthetic bind	CBFb RUNX1 block	N370S GC	a7 integrin act
COCC1CCCN(Cc2ccc3c(c2)CN(C(=O)c2cc(-c4ccccc4)n[nH]2)CCO3)C1 (stereo not drawn)	-1%	.	.	.	.	.
Fc1ccc(-c2nn3c(C4COc5ccccc5O4)nnc3s2)cc1 (stereo not drawn)	3%	5%	-22%	3%	6%	-7%
CC1CCN(c2ncnc3c2c(-c2ccccc2)cn3-c2ccc(Br)cc2)CC1	-2%	-3%	11%	.	.	.
COc1ccccc1Oc1coc2c(CN3CCOCC3)c(O)ccc2c1=O	-7%	.	82%	1%	-2%	-11%
O=C(c1cnc(N2CCN(c3ncccn3)CC2)c2ccccc12)N1CCN(c2ncccn2)CC1	-14%	-7%	-22%	-2%	-2%	-21%
COc1cccc(/C=C/C(=O)OCC(=O)c2c(N)n(C)c(=O)n(C)c2=O)c1	-3%	25µM*	.	.	.	-30%
Cn1ncc([N+](=O)[O-])c1C(=O)Nc1ccc2c(c1)OCCO2	-9%	32µM*	-9%	0%	-5%	3%
CN(C)c1nc2cc(Cl)ccc2cc1CN(Cc1ccc2c(c1)OCO2)C(=O)c1ccoc1	-3%	.	.	.	.	.
COc1cccc(CN2C(=O)NC(C)(C3CCN(Cc4cc(Cl)ccc4O)CC3)C2=O)c1OC (stereo not drawn)	-4%	.	.	.	.	.
O=C(c1ccc(=O)oc1)N1CCOCC1	-4%	32µM*	-6%	-23%	2%	15%
COc1ccc2c(c1)CCc1sc(NC(=O)c3ccc(C)cc3)nc1-2	-4%	35µM*	46%	14%	-6%	3%
CCOc1cc(CNCCO)cc(Br)c1OCc1ccc(Cl)cc1Cl	-15%	-2%	?	4%	10µM*	-55%
CC(C)c1ccc(NC(=O)CN2C(=O)c3ccccc3S2(=O)=O)cc1	-6%	.	-16%	.	-13%	10µM*
CCOC(=O)C1CCN(C(=O)c2cn(CCOC)c(=O)c3c2c2ccccc2n3C)CC1	0%	7.9µM*	-8%	4%	6%	-6%
COc1cc2c(cc1NCc1ccc3c(c1)OCO3)oc1ccccc12	7%	25µM*	56%	?	14%	31%
COc1cccc(CNC(=O)c2cnn(-c3ncc4c(n3)-c3ccccc3CCC4)c2C)c1OC	0%	.	.	.	.	.
OCCCc1nc2n(n1)C(c1ccccc1Cl)C=C(c1cccs1)N2 (stereo not drawn)	-1%	22µM*	629%	5%	2%	8%[7.66 µM]
Cc1cc(=O)[nH]c2c(C)c(Cl)ccc12	.	.	-6%	2%	1%	.
CCOC(=O)C1(Cc2cccc(Cl)c2)CCCN(C(=O)c2cc(C)[nH]n2)C1 (stereo not drawn)	-5%	28µM*	-11%	.	-13%	11%
O=C(Cc1c[nH]c2ccccc12)N1CCC(n2c(C3CCCO3)nc3cc(C(F)(F)F)ccc32)CC1 (stereo not drawn)	-3%	.	.	.	.	.
N#Cc1ncc(Br)cn1	.	1%	.	.	.	.
O=C(Cc1ccccc1)NNC(=O)C1CCCC1	-1%	0%	0%	-4%	1%	-15%
CC(C)c1c(C(=O)N2CCCCC2c2cccnc2)cnn1-c1nccc(-c2cccs2)n1 (stereo not drawn)	-4%	.	.	.	.	.

Source: PubChem BioAssay
